Shown are actives, neighbours in structure and some others; about 13% of the full set was active somewhere.
USP8 inh: inhibitors of human USP8 deubiquitinase. Ubiquitin carboxyl-terminal hydrolase 8 (Homo sapiens), P40818. AID 1645853, 2021. 4.2% of 47,000 active. purified USP8, Ub-rhodamine cleavage fluorescence, 30 min. inhibition, % at 20 µM
USP17 block: inhibitors of human USP17 deubiquitinase | Ubiquitin carboxyl-terminal hydrolase 17-like protein 5 (Homo sapiens), A8MUK1 | purified USP17, Ub-rhodamine cleavage fluorescence, 3 h | inhibition, % at 50 µM | 6.5% of 47,000 active | AID 1645855, 2021
USP28 block: inhibitors of human USP28 deubiquitinase; Ubiquitin carboxyl-terminal hydrolase 28 (Homo sapiens), Q96RU2; purified USP28, Ub-rhodamine cleavage fluorescence, 30 min; inhibition, % at 25 µM; 3% of 47,000 active
USP30 block: inhibitors of human USP30 deubiquitinase | AID 1645860, 2021 | inhibition, % at 25 µM | purified USP30, Ub-rhodamine cleavage fluorescence | 5.3% of 47,000 active | Ubiquitin carboxyl-terminal hydrolase 30 (Homo sapiens), Q70CQ3
Target sequence (Q70CQ3 whole entry, looked up): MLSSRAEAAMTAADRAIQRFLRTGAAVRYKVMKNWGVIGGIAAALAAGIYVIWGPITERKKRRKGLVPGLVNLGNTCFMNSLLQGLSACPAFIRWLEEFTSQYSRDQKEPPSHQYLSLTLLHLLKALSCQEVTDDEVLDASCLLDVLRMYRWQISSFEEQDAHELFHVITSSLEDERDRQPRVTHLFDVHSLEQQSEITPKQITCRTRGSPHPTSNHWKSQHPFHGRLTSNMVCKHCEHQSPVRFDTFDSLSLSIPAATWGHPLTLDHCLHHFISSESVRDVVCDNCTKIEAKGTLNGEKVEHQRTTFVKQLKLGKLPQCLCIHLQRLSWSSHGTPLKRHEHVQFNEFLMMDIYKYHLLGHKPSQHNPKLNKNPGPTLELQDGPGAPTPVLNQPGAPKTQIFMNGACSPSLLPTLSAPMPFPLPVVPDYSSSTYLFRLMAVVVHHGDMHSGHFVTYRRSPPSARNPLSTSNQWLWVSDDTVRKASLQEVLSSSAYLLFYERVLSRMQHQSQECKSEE
* = called active by the depositor; i = inactive; . = no result shown. No stated cut-off is given here; in the data, active means inhibition above about 30%; inactive means the rest.

SMILES	USP8 inh	USP17 block	USP28 block	USP30 block
Cc1c(C(=O)NCc2ccco2)oc2c1/C(=N\O)CCC2	8	31*	15	3
COc1ccc(-c2nc3cnccc3o2)cc1NC(=O)c1cccc(F)c1	-2	49*	-9	-28
COc1ccc(Cc2nc(-c3ccc(=O)[nH]c3)no2)cc1OC	-35	-38	33*	-1
COc1cccc(C(=O)NCc2csc(-c3ccccc3)n2)c1	-54	-15	-4	-17
COc1ccc(-c2nc(C3CC3)nc3c2CCNCC3)cc1	1	-14	-9	17
COC(=O)c1ccc(NC(=O)CSc2nnc(-c3ccc(O)cc3)n2Cc2ccco2)cc1	-4	21	22	84*
COc1cc2c(c(OC)c1OC)-c1ccc(N3CCN(c4cccc(Cl)c4)CC3)c(=O)cc1[C@@H](NC(C)=O)CC2	55*	22	-3	-13
CC1CCN(S(=O)(=O)N2CCCC(C(=O)N3CCc4ccccc43)C2)CC1 (stereo unspecified)	-12	3	-4	1
N#Cc1ccc(Cn2nnc(-c3cccc(Cl)c3)n2)cc1	7	12	73*	7
Cc1nc(N2CCCCC2)ncc1-c1cc(=O)[nH]c(N2CCN(c3ccccc3)CC2)n1	2	8	8	21
CC1(C)Cc2cccc(OC(=O)NCCc3ccc(Cl)cc3)c2O1	-1	5	-3	9
Cc1nc(-c2ccc(-n3cc(C(=O)Nc4cccc(F)c4)c(C)n3)cc2)no1	9	51*	7	16
Cc1ccc(CCNC(=O)C2CCCN(c3ncnc4onc(C)c34)C2)cc1 (stereo unspecified)	18	-6	5	36*
O=C(Nc1nc2c(s1)CCC2)c1cccc(N2CCNC2=O)c1	-4	42*	31*	-42
Cc1oc(-c2ccccc2F)nc1CS(=O)(=O)CC(=O)NCc1ccccc1Cl	8	46*	10	26
CC[C@H](C)/C=C(C)/C=C/C1=CC2=CC(=O)[C@]3(C)OC(=O)[C@H](C(C)=O)[C@@H]3C2=CO1	-259	-164	-179	-459
FC(F)(F)c1cnc(/C=C/Nc2cccc(Oc3ncc(C(F)(F)F)cc3Cl)c2)c(Cl)c1	75*	-6	-24	-84
Cc1noc(-c2ccc(-n3cnc(C(=O)NC4CCCCCC4)c3)nc2)n1	35*	22	13	25
COc1ccc(-c2cc3nc(NCCc4ccc(S(N)(=O)=O)cc4)ccn3n2)cc1	-63	41*	17	10
FC(F)(F)c1cnc(N2CCC(c3ncn[nH]3)CC2)c(Cl)c1	3	0	43*	19
Cc1ccc(-c2cc(N3CCN(S(C)(=O)=O)CC3)ncn2)cc1	2	47*	19	47*
Cc1ccc(N2CCN(C(=O)c3ccc(-c4cncnc4)nc3)CC2)cc1	-5	-5	0	-18
CCOc1cc2[nH]c(=O)n(CCC(=O)NCCc3ccc(OC)c(OC)c3)c(=O)c2cc1OCC	2	5	-7	6
COc1cccc(-c2cc(C(=O)Nc3cccc(C)c3)[nH]n2)c1	-5	3	-15	-19
CCOC(=O)c1cccc(N=Cc2sc(O)c3ccccc23)c1	-243	-143	-215	i
SMILES	USP8 inh	USP17 block	USP28 block	USP30 block
Cc1ccc(-c2nn(C(C)(C)C)c3ncnc(NS(=O)(=O)c4ccc(Cl)cc4)c23)cc1	18	7	4	21
COc1ccc(OC)c(NC(=O)C2=C(C)Nc3ncnn3C2c2ccc(C)o2)c1 (stereo unspecified)	-162	-16	0	-2
O=S(=O)(NCC(O)c1ccccc1)c1ccc(-c2ccccn2)s1 (stereo unspecified)	0	-12	-5	-1
O=C(COc1cccc(-n2cnnn2)c1)Nc1cccc(F)c1	-23	-6	-4	-3
CCc1c(C(=O)N2CCc3ccccc3C2)[nH]c(C)c1C(C)=O	-4	-8	-6	9
C[C@@H](NC(=O)[C@@H]1CCCN1C(=O)C1(c2ccccc2)CCN(C(=O)OC(C)(C)C)CC1)C(=O)O	1	1	4	-10
COc1ccc(-c2c3c4n(c(-c5ccccc5)cn4c2C(=O)NC2CCCCC2)CCCC3)cc1	-10	-17	-7	-96
CC(=O)/C=C/c1c(SCc2ccccc2)nc2sccn12	0	-16	-8	-5
COc1ccc(-c2nc3c(c(=O)c4ccccc4n3C)c(=O)n2CC(C)C)cc1	12	34*	12	28

Compound activity: PubChem BioAssay, Buhrlage Lab, Dana-Farber Cancer Institute and Novartis Institutes for BioMedical Research (Cambridge, Mass)
